Screening results deposited in PubChem by National Center for Advancing Translational Sciences (NCATS).
A selection: hits, their analogues and other compounds. The true share with any hit is near 10%.
NPR1 antag – human Npr1 receptor antagonism; HEK293 hNpr1 GloSensor cGMP, ANP-stimulated luminescence; Potency, µM (doses to about 46.3 µM), most hits filed as inhibitors; 1.6% of 76,000 active; AID 1347048; calls by dose curve; also: nearly all actives have a fitted effect of over 60% in size
Target sequence (P16066 whole entry, looked up): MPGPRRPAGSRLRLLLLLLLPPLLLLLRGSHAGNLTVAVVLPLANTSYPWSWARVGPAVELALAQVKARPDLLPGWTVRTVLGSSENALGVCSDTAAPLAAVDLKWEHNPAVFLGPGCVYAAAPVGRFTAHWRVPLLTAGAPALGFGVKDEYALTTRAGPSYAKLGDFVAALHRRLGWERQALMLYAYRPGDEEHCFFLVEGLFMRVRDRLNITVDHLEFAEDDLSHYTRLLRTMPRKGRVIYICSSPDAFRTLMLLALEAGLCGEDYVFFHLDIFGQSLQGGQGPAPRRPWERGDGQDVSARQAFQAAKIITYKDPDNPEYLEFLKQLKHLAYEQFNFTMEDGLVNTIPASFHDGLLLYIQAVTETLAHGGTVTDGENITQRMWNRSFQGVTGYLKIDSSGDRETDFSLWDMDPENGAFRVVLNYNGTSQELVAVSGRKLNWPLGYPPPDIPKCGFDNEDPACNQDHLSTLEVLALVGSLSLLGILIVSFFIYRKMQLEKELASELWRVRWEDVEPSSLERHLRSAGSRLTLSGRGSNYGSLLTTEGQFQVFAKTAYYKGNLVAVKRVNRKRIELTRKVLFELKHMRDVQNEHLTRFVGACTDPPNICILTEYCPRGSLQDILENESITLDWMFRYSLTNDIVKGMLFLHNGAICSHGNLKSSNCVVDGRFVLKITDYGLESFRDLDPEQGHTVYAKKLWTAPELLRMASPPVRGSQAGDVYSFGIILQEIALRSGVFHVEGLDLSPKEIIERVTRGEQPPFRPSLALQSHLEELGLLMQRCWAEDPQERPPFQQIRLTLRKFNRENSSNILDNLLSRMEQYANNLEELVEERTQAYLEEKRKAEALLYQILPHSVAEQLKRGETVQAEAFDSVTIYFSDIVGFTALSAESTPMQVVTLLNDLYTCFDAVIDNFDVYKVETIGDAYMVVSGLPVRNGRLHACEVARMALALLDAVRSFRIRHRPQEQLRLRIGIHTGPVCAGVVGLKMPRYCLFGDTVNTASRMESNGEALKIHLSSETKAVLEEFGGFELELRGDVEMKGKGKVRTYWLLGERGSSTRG
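HEK293 cells stably expressing human Npr1 and cGMP GloSensor pGS-40F, loaded 2 h with 2% GloSensor reagent, given compound 30 min at room temperature. Luminescence read before and 20 min after 0.1 nM hNppA.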
NIH3T3 tox – NIH 3T3 cell cytotoxicity; NIH 3T3 viability, CellTiter-Glo ATP luminescence, 48-72 h; Potency, µM (highest dose often 96.7 µM), most hits filed as inhibitors; 4.3% of 94,000 active; AID 1345082; also: nearly all actives have a fitted effect of over 55% in size
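NIH 3T3 cells at 400 cells/well received 23 nL of compound by pintool and were incubated 48 or 72 h at 37 °C. Viability was read as ATP-coupled CellTiter-Glo luminescence.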
GPT2 inh – blocks human glutamate pyruvate transaminase 2. Q8TD30. Recombinant GPT2, coupled pyruvate oxidase/HRP Amplex Red fluorescence. Potency, µM (top dose mostly 57.7 µM), actives largely listed as inhibitors. 0.25% of 100,000 active. AID 1671188; also: nearly all actives have a fitted effect of over 60% in size
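Fluorescence read-out: pyruvate from GPT2 turnover coupled to pyruvate oxidase, HRP and Amplex Red (0.2mM ThPP, 0.2U/mL PO and HRP, 50uM Amplex final). Substrates 250uM a-KG, 2mM L-alanine; enzyme 10ng/uL; 30 min RT.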
HEK293 tox – HEK 293 cell cytotoxicity | Potency, µM (top dose mostly 115 µM), most hits filed as inhibitors | 6.6% of 94,000 active | HEK 293 viability, ATP luminescence (CellTiter-Glo), 48-72 h; also: nearly all actives have a fitted effect of over 60% in size
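CellTiter-Glo luminescence (cellular ATP) was read after 48 or 72 hr of compound exposure at 37 degree Celsius. Cells were HEK 293 plated at 250 cells/well.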
Luciferase inh – inhibitors of firefly (Photinus pyralis) luciferase; 2.5% of 76,000 active; purified P. pyralis luciferase, luminescence, biochemical; Potency, µM (series often up to 115 µM), usual class: inhibitors; P08659; AID 1347043; also: nearly all actives have a fitted effect of over 65% in size
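Biochemical qHTS: compound (6-point titration) added to 10uM D-luciferin plus 10uM ATP in Tris acetate pH 7.5 buffer with Mg, Tween-20 and BSA, then purified enzyme at 10nM; light output imaged.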
Numbers stand for hits; . = inactive; ? = inconclusive; / = no result shown. Unless noted, calls follow the shape of the dose curve; as a rule, active = well fitted curve in the direction sought with a large enough effect; inconclusive = small, poorly fitted or top-dose-only effect, or another doubt; inactive = no such curve, though single readings can be large; an effect the other way counts as inactive or inconclusive.

SMILES | NPR1 antag | NIH3T3 tox | GPT2 inh | HEK293 tox | Luciferase inh
Cc1ccc(C2Cn3nnc(C(=O)N4CCC(C(=O)Nc5ccc(Cl)c(C)c5)CC4)c3CO2)cc1 (stereo not given) | . | . | . | . | 35µM
CC(=O)Nc1ccc(C(=O)N2CCC3(CC2)N=C(c2ccccc2)NO3)cc1 | . | . | . | . | 35.5µM
COc1ccc(NC(=O)c2ccc3c(c2)OCCN(CCC(F)(F)F)C3)cc1F | . | ? | . | ? | .
Cc1nn(-c2ccccc2)c2c1C(C1CC1)N(C1CN(C(=O)c3ccncc3)C1)C2=O (stereo not given) | / | . | / | . | /
COc1ccc(-c2cc(-c3c(C)noc3C)c3cncn3c2)cc1OC | . | 22.4µM | ? | ? | .
O=C1NC(=NC2CCCCC2)C2(CCCN(CC3CCCCC3)C2)N1c1cc(F)cc(F)c1 (stereo not given) | / | 28µM | . | ? | /
CN(C)C[C@@H]1CN(Cc2ccccc2)C[C@H]1NC(=O)c1nn(C)c2ccccc12 | / | ? | . | 40µM | /
CSc1ccc(-c2cccc(C(=O)NCC(=O)NCCCc3ccccc3)c2)cc1 | / | ? | . | ? | /
CCNc1ncnc2sc3c(c12)CCN(C(=O)NCCOC)C3 | . | . | . | . | .
Cn1cc(CN2CCNc3cc(Nc4cccnc4)ncc3C2)cn1 | . | ? | . | ? | .
O=C(C1CCCC1)N1CC(c2noc(COc3ccccc3)n2)C1 | . | . | . | ? | .
CCc1cccc(NC(=O)Cn2c(-c3ccc(Cl)cc3)nc(C)c(CCO)c2=O)c1 | . | . | ? | ? | .
COc1ccc(-c2ccc(C(=O)NCc3ccccc3)cc2)nn1 | / | . | / | . | /
CC(=O)N1CCC(N2CC[C@@H](CO)N(C)c3ncccc3C2)CC1 | . | 44.7µM | . | ? | .
Clc1ccccc1C1Cn2cnc(-c3nc(-c4ccccn4)no3)c2CO1 (stereo not given) | . | ? | . | ? | 25µM
Cn1cc(-c2cnc(Nc3ccc(F)c(Cl)c3)c3c2CCO3)cn1 | . | . | . | ? | .
CC(c1nccs1)N(C)C(=O)c1csc2nc(-c3ccccc3Cl)cn12 (stereo not given) | . | 50µM | . | 22µM | ?
O=C(COc1ccc(Cl)cc1Cl)N1CCCCC1c1ccccn1 (stereo not given) | ? | ? | . | 45µM | ?
Cc1nn2c(c1-c1ccccc1C(C)C)N(C(=O)Cc1ccc3c(c1)OCO3)CCC2 | . | 39.8µM | . | ? | .
COc1ccccc1N1CCN(C(=O)Nc2n[nH]c(Cc3ccccc3)n2)CC1 | . | ? | . | 25µM | .
COCc1ccc2c(c1)c(OC(C)(C)C(=O)N1CC(O)C1)nn2Cc1ccccc1 | . | 100µM | . | ? | .
CC(=O)N1CCC(N2CC[C@@H](CO)N(C)c3nc(C)ccc3C2)CC1 | . | 45µM | . | 79µM | .
Oc1ccccc1CN1CCNc2cc(Nc3cccnc3)ncc2C1 | . | ? | . | 63.1µM | ?
CCC1Oc2ccc(NC(=O)c3ccc(C#N)cc3)cc2CN(Cc2ccccc2F)C1=O (stereo not given) | . | ? | . | 44.7µM | .
C[C@H](NC(=O)c1sccc1OCc1ccc(Cl)cc1)c1ccccc1 | / | / | . | / | /
SMILES | NPR1 antag | NIH3T3 tox | GPT2 inh | HEK293 tox | Luciferase inh
N#Cc1ccc(CN2CCC(c3nc4ccc(F)cc4c(=O)[nH]3)CC2)cc1 | / | . | . | . | /
CN1C[C@@H](NC(=O)Nc2ccccc2)C[C@H]1c1nc(-c2ccc(Cl)cc2)no1 | ? | ? | . | ? | 35µM
c1ccc(CN2CCNc3cc(-c4cccnc4)ncc3C2)cc1 | . | . | . | ? | .
O=C(NCc1ccc(F)cc1)c1nc2sccn2c1Br | . | . | . | . | .
COc1ccc(-c2cc3c(=O)n(CCNC(=O)c4ccsc4)ccn3n2)cc1 | . | . | . | ? | 4.5µM
COc1ccccc1C(CC(=O)NCCc1ccccc1)c1c[nH]c2ccccc12 (stereo not given) | . | 39.8µM | . | ? | ?
Cc1noc(C)c1[S+](=O)([O-])N1CCN(c2ccc3nnc(-c4ccccc4)n3n2)CC1 | / | . | / | . | /
O=C(c1cccc(Cl)c1)N1CCC(N2CCCNC2=O)CC1 | . | . | . | . | .
FC(F)(F)Oc1cccc(CNC[C@H]2Cn3ccnc3CO2)c1 | . | . | . | ? | .
CCOC(=O)C1(Cc2ccccc2C)CCCN(C(=O)c2cc[n+]([O-])cc2)C1 (stereo not given) | . | . | . | . | .
Cc1nn2c(c1-c1ccccc1OCc1ccccc1)N(Cc1nccn1C)CCC2 | . | ? | . | 100µM | .
CC1=C[C@@H](CNC(=O)CC2(CC(=O)O)CCCC2)[C@H](C(C)C)C[C@H]1Cc1nc2ccc(C)cc2[nH]1 | . | . | . | . | .
COCCNC(=O)[C@@H]1C[C@@H](O)CN1C1CCN(C(=O)CCn2nc(C)cc2C)CC1 | . | . | . | . | .
CCOc1ccccc1C1NC(=O)N(CC(=O)Nc2ccc(C)c(Cl)c2)C2=C1C(=O)OC2 (stereo not given) | . | ? | . | ? | ?
CN(Cc1ccccc1)C(=O)CN1C(=O)COc2ccc(C(=O)COc3ccccc3F)cc21 | . | . | . | 50µM | .
Cc1nonc1C1CCCN1C(=O)c1cn(Cc2ccccc2F)nn1 (stereo not given) | . | . | . | . | .
CCc1ccc(CNC(=O)C2CCN(C(=O)c3ncn4c3COC(c3ccccc3)C4)CC2)cc1 (stereo not given) | . | . | . | . | 35.5µM
CN1CCN(Cc2cnn(-c3cccc(Cl)c3)c2)CC1CCO (stereo not given) | . | ? | . | . | .
O=C(c1ccc(Cl)cc1)N1CCOC(CN(C(=O)c2ccc(F)cc2)C2CCCC2)C1 (stereo not given) | . | ? | . | 45µM | .
Cc1cccc(-c2cccc(CN3CCCC(C(=O)N4CCN(C)CC4)C3)c2)c1 (stereo not given) | / | ? | . | 25.1µM | /
COc1ccc(C(=O)N[C@@H]2CN(Cc3ccccc3)C[C@H]2CN(C)C)cc1F | / | 20µM | . | 6.3µM | /
COc1ccccc1-c1ccc(C(=O)N2CCC(C(=O)NCCc3ccc(Cl)cc3)CC2)cc1 | / | 32µM | . | ? | /
